Sampled rows, rich in hits. Any-hit rate of the full collection: about 3%.
Peg3 promoter – Peg3 promoter-driven luciferase inhibitors, primary screen, cell-based, HeLa, luciferase luminescence; HeLa PEG-Prom luciferase reporter, overnight; inhibition, % at 20 µM; 1.7% of 360,000 active; AID 588405, 2011;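 active means inhibition of at least 50% at 20 µM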
CF NFkB block – inhibitors of PAF-induced NF-kB signaling, primary screen, cell-based, GFP fluorescence, uHTS; KKLEB NF-kB-GFP reporter, GFP fluorescence overnight; inhibition, % at 5 µM; 0.86% of 360,000 active; AID 588850, 2011;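 active means at least 50% inhibition at 5 µM, scaled per plate between neutral and stimulator controls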;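 further: PAF is a Pseudomonas aeruginosa culture filtrate used as stimulus; plate controls were PAF-stimulated DMSO wells for no effect and unstimulated DMSO wells for full effect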
TRPM1 prom inh – inhibitors of MITF-dependent TRPM1 promoter reporter, primary screen, cell-based, SK-MEL-5, single point, luciferase | SK-MEL-5 TRPM1 promoter luciferase, 24 h | inhibition, % at 12.5 µM | 0.83% of 330,000 active;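 active means mean inhibition across replicates of 60% or more, whatever share of single replicates reaches that level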
KKLEB cytotox – cytotoxicity in KKLEB CF airway cells, primary screen, cytotoxicity control for CF NF-kB inhibitor project, cell-based, uHTS, fluorescence assay plates | AID 602141, 2011 | KKLEB CF airway cells viability, ATPlite luminescence, overnight; stronger effect = lower value; cells stimulated with P. aeruginosa culture filtrate | activity change (cytotoxicity), % at 5 µM | 0.36% of 360,000 active;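 active means corrected activity change at or below -50% at 5 µM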
ABHD5 PLIN5 PPI – ABHD5-PLIN5 interaction inhibitors, primary screen, cell lysate, split luciferase complementation, luminescence; 0.78% of 360,000 active; Split G. princeps luciferase complementation, 4 h; inhibition, % at 4 µM; AID 602281, 2012; Perilipin-5 (Homo sapiens) + 1-acylglycerol-3-phosphate O-acyltransferase ABHD5 (Homo …;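 active means inhibition above the mean inhibition across every tested compound plus 3 SD, cut at about 22% in these data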;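 further: 0% = DMSO only wells and the 100% control is not disclosed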
HIF-2a inh – HIF-2a reporter inhibitors, primary screen, luminescence, 786-0 RCC cells. 786-0 RCC cells HIF-2a reporter, luciferase luminescence, overnight. 0.72% of 360,000 active. inhibition, % at 18.8 µM;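 active means inhibition of the luminescence signal of 40% or more relative to plate controls, in a single-dose primary screen at 18.75 µM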
ABHD5 PLIN5 conf – ABHD5-PLIN5 interaction inhibitors, confirmation, biochemical, luminescence. shares compounds with ABHD5 PLIN5 PPI. 67% of 2,200 active. inhibition, % at 4 µM. AID 651612, 2012; in the data active means inhibition above about 23%;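 further: 0% = DMSO vehicle wells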
HNF4 counter – HNF4 dimerization inhibitors, counter-screen for ABHD5-PLIN5 interaction inhibitor project, biochemical, split-luciferase complementation, luminescence. shares compounds with ABHD5 PLIN5 PPI. inhibition, % at 4 µM. 77% of 2,200 active. AID 651674, 2012;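 active means mean inhibition across replicate wells exceeding the computed hit threshold, cut at about 13% in these data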;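 further: light from luciferase halves that rejoin when HNF4 fusion proteins dimerize; 0% = DMSO only wells and the 100% control is not given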
Target sequence (P41235 whole entry, looked up, the tested form may be a part): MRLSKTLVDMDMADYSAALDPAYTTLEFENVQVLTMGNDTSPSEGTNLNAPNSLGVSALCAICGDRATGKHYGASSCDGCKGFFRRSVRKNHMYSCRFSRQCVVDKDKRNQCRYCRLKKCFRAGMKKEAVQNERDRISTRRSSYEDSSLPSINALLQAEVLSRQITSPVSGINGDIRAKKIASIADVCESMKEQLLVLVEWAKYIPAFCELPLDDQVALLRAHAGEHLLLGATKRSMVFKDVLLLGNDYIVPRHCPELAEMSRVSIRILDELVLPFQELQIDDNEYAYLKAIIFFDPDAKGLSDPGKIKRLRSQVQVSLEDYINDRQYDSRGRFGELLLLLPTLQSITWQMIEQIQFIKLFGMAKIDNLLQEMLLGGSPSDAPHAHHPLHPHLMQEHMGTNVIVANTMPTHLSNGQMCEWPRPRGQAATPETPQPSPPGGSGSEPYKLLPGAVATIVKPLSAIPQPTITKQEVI
Starred values were filed as active, the others as inactive; . = no result shown.

SMILES	Peg3 promoter	CF NFkB block	TRPM1 prom inh	KKLEB cytotox	ABHD5 PLIN5 PPI	HIF-2a inh	ABHD5 PLIN5 conf	HNF4 counter
CCOC(=O)CC1c2ccccc2-n2nncc2CN1CC1CCCCC1 (stereo not given)	-2	-4	.	7	3	8	.	.
CCN(CC)S(=O)(=O)c1ccc(NN=C(C#N)C#N)cc1	6	67*	-6	5	26*	3	44*	35*
Cc1ccc(/C=C2\C(=O)NC(=S)N(c3ccc(F)cc3)C2=O)o1	23	10	3	-1	1	9	.	.
N#CC(C#N)=NNc1ccc(-n2ccc(C(F)(F)F)n2)cc1	21	79*	42	-46	58*	-21	83*	71*
Cc1ccc(-n2c(O)c(C=Nc3ccc(S(N)(=O)=O)cc3)c(=O)[nH]c2=O)cc1	-2	3	16	13	7	11	.	.
Cc1ccccc1-n1c(O)c(C(c2ccncc2)c2c(O)n(-c3ccccc3C)c(=O)[nH]c2=O)c(=O)[nH]c1=O	9	-8	5	1	26*	18	55*	66*
CN(C)c1ccc(/C=C/c2cc[n+](C)c3ccccc23)cc1	31	-114	82*	2	23*	-11	31*	30*
O=C1NC(=O)N(c2ccc3c(c2)OCO3)C(=O)/C1=C\c1ccsc1	7	-12	.	-7	25*	23	66*	56*
CCCCCN1C(=O)c2ccccc2[C@@]2(C(=O)OCC)Cc3cc(OC)ccc3[C@@H]12	.	.	.	.	25*	35	14	12
CCOC(=O)[C@]12Cc3cc(C)ccc3[C@H]1N(C1CCCCC1)C(=O)c1cc(OC)ccc12	.	.	.	.	61*	85*	43*	54*
CCN(CC)c1ccc(/C=C/[N+](=O)[O-])cc1	7	-11	16	-14	54*	-3	96*	96*
CCOC(=O)[C@]12Cc3cc(OC)ccc3[C@H]1N(Cc1ccccc1)C(=O)c1ccccc12	17	6	6	6	-10	5	.	.
C[C@@H]1CN([C@@H](C)CO)C(=O)CCCn2cc(nn2)CO[C@H]1CN(C)C(=O)Oc1ccc2ccccc2c1	-6	10	.	-13	-3	0	.	.
C=CCN1C(=O)NC(=O)/C(=C\c2ccc(-c3ccccc3[N+](=O)[O-])o2)C1=O	20	5	33	1	40*	34	84*	82*
Cc1c(C=C2C(=O)N(C)C(=O)N(C)C2=O)c(=O)n(-c2ccccc2)n1C	10	7	8	-23	36*	19	12	51*
Nc1c(C(=O)NCc2ccco2)c2nc3ccccc3nc2n1Cc1ccccc1	12	8	16	1	25*	13	35*	36*
Cc1ccc(N2C(=O)NC(=O)/C(=C/c3cnc(-c4ccccc4)nc3)C2=O)cc1C	-6	-21	-6	-6	33*	-19	87*	73*
CCOC(=O)C(NC(=O)C(Cc1ccc(N(CCCl)CCCl)cc1)NC(C)=O)C(C)C (stereo not given)	3	-14	11	-9	-1	13	.	.
O=C(NC1CCCCC1)Oc1cc2oc(=O)sc2cc1Cl	39	-4	35	2	69*	13	-39	14*
Cc1cc(/C=C2\C(=O)NC(=O)N(c3ccc(Cl)cc3)C2=O)c(C)n1-c1cccc(C(=O)O)c1	10	-16	4	-4	12	8	.	.
CCN(CC)CCNC(=O)c1c(O)c2ccccc2n(Cc2ccccc2)c1=O	-3	9	-12	-9	6	9	.	.
O=C1NC(=O)C(=Cc2ccc3ccccc3c2)C(=O)N1	8	-5	-1	0	16	12	.	.
CN1C(=O)C(=Cc2ccc(OCC(=O)Nc3ccccc3)cc2)C(=O)N(C)C1=O	-138	3	-68	-4	50*	-128	12	28*
O=c1nc(/C=C/c2ccc(Cl)cc2Cl)cc(C(F)(F)F)[nH]1	-1	32	-5	13	36*	-37	70*	48*
COc1cccc(NP(=O)(Oc2ccc(Cl)cc2)Oc2ccc(Cl)cc2)c1	-27	-4	-11	-5	-7	13	.	.
SMILES	Peg3 promoter	CF NFkB block	TRPM1 prom inh	KKLEB cytotox	ABHD5 PLIN5 PPI	HIF-2a inh	ABHD5 PLIN5 conf	HNF4 counter
O=C1NC(=O)N(c2ccc3c(c2)OCO3)C(=O)/C1=C\c1ccc(-c2ccccc2C(=O)O)o1	6	-3	8	10	30*	17	78*	89*
O=C1CC(=O)N(c2ccccc2F)C(=O)N1	-10	-22	-3	11	23*	3	12	70*
O=C1NC(=O)N(c2ccccc2)C(=O)/C1=C\c1ccccc1[N+](=O)[O-]	15	3	8	2	24*	10	78*	80*
Cn1cc(C(O)CN2CCCCC2)c2ccccc21 (stereo not given)	5	7	7	-11	2	21	.	.
O=C(O)C(O)(c1ccc(Cl)cc1)C1(O)CCCC1 (stereo not given)	2	-8	.	4	8	5	.	.
OC12ONC(c3ccccn3)C1N1CCC2CC1 (stereo not given)	-23	-22	4	15	52*	-1	2	25*
N#CCCn1cc(C=C2C(=O)NC(=O)NC2=O)c(-c2ccccc2)n1	12	11	3	1	23*	11	51*	84*
O=C1NC(=O)C(=Cc2ccc(Cl)cc2)C(=O)N1	.	.	.	.	27*	7	76*	75*
O=C(O)CCn1cc(C=C2C(=O)NC(=S)NC2=O)c(-c2ccccc2)n1	4	11	-2	5	7	4	.	.
COc1c2c(cc3c1OCO3)CCN(C)C2	-8	-10	-1	-34	-5	8	.	.
COCCNC(=O)Cn1cc(/C=C2\C(=O)NC(=O)N(c3ccccc3F)C2=O)c2ccccc21	1	-4	.	8	14	12	.	.
COC(=O)C1=C(c2cccc(C#N)c2)C[C@@H]2CC[C@H]1N2C(=O)NC1Cc2ccccc2C1	-30	-15	-12	2	-4	-58	.	.
CC/C(=N\Nc1ccccc1)c1c(O)n(-c2ccccc2)c(=O)[nH]c1=O	13	4	3	0	25*	13	16	19*

Screening results from PubChem.
